Source: PubChem (National Center for Advancing Translational Sciences (NCATS))
HT1080-NT tox – qHTS for induction of synthetic lethality in tumor cells producing 2HG: qHTS for the HT-1080-NT fibrosarcoma cell line; HT-1080-NT fibrosarcoma viability, CellTiter-Glo ATP luminescence, 48 h; Potency, µM (series often up to 46.1 µM), inactives show at the highest dose activity, negative = less viability, usual class: cytotoxic; 1.6% of 360,000 active;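 also: NT is the 2HG producing partner of a matched IDH1 knockdown line; potency is read from the fitted curve at half-maximal effect; 0% = DMSO-treated cells and -100% = media-only wells without cells; nearly all actives have a fitted effect of over 55% in size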
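Read-out is CellTiter-Glo luminescence after 10 minutes at room temperature, following 48 hours' compound treatment of HT-1080-NT cells (750 cells/well, RPMI, 5% FBS, 37 degrees C).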
DT40 TDP1 CPT – qHTS for Inhibitors of human tyrosyl-DNA phosphodiesterase 1 (TDP1): qHTS in cells in presence of CPT | chicken DT40 Tdp1-/-;hTDP1 cells + 20 nM CPT, ATP luminescence, 48 h | Potency, µM (titrated, usually from 46.2 µM), without a hit: at the highest dose activity change, negative = growth inhibition, most hits filed as inhibitors | 12% of 420,000 active; also: potency is read from the fitted curve at half-maximal effect; nearly all actives have a fitted effect of over 55% in size
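Cell growth measured by CellTiter-Glo luminescence after a minimum 48 h, 37 C compound exposure with 20 nM CPT in Tdp1-knockout DT40 cells stably expressing hTDP1, seeded 400/well; qHTS titration format.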
TDP1 cell noCPT – qHTS for Inhibitors of human tyrosyl-DNA phosphodiesterase 1 (TDP1): qHTS in cells in absence of CPT; 15% of 420,000 active; Potency, µM (titrated, usually from 46.2 µM), without a hit: at the highest dose activity change, negative = growth inhibition, most hits filed as inhibitors; DT40 Tdp1-/- hTDP1 cells, no CPT, ATP luminescence, 48 h; also: potency is read from the fitted curve at half-maximal effect; nearly all actives have a fitted effect of over 55% in size
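Readout: luminescence from CellTiter-Glo after 30 min in the dark at RT. Cells: DT40 Tdp1-/- with stable hTDP1, 400/well. Exposure: compounds alone, ≥48 hr, 37 °C.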
HT1080 IDH1KD tx – qHTS for induction of synthetic lethality in tumor cells producing 2HG: qHTS for the HT-1080-IDH1KD cell line; HT-1080 IDH1 knockdown viability, ATP luminescence, 48 h; Potency, µM (titrated, usually from 46.1 µM), for inactives: at the top dose activity, negative = toxicity, hits mostly cytotoxic; 2% of 360,000 active;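 also: potency is read from the fitted curve at half-maximal effect; 0% = DMSO wells and -100% = cell-free medium wells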
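Viability of IDH1-knockdown HT-1080 fibrosarcoma cells was assessed by CellTiter-Glo after 48 h at 37 °C with titrated compound; concentration-effect curves were classified by fit quality and response size.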
IL1B secr inh – qHTS for Inhibitors of Inflammasome Signaling: IL-1-beta AlphaLISA Primary Screen; THP-1 LPS/ATP IL-1B secretion, AlphaLISA, 16 h; active compounds read low; activity change, % at 57.5 µM; 4.7% of 360,000 active; in the data active = activity change below about -50%; inconclusive = mostly about -30% to -49%
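Secreted IL-1B measured by AlphaLISA bead assay after 16 h compound exposure of THP-1 cells; compounds (final up to 57.5 uM) added 1 h before LPS (250 ng/mL) and ATP (1.25 mM) stimulation; lower signal means less secretion.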
Numbers without * were called inactive; i = inactive; ? = inconclusive; / = no result shown; [ ] = dose if it differs, or a comment. An excerpt weighted towards active compounds, which were near 19% of everything screened. Unless noted, calls follow the shape of the dose curve; as a rule, active = well fitted curve in the direction sought with a large enough effect; inconclusive = small, poorly fitted or top-dose-only effect, or another doubt; inactive = no such curve, though single readings can be large; an effect the other way counts as inactive or inconclusive. Unless noted, % is scaled to controls: 0 for no effect and ±100 for the full control effect.

SMILES	HT1080-NT tox	DT40 TDP1 CPT	TDP1 cell noCPT	HT1080 IDH1KD tx	IL1B secr inh
COc1ccc(/C=C/C(=O)Nc2ccccc2C(=O)NCC(c2ccc(OC)cc2)N(C)C)cc1 (configuration not stated)	?	18.4µM*	23.1µM*	?	-77.9*
Cn1cccc1C1C(C#N)=C(N)OC2=C1C(=O)CC(C)(C)C2 (configuration not stated)	7.8%	-3.4%	1.1%	2.2%	9.5
COc1cccc(CC(=O)OCC(=O)NNC(=O)c2ccc([N+](=O)[O-])cc2)c1	9.5%	5.6%	-2.6%	-6.9%	i
Cc1cccnc1C1=NOC(Cc2ccccc2)C(=O)N1C (configuration not stated)	16.3%	-11.3%	-20.0%	15.5%	40.7
CCCCNC(=O)CC1Nc2cc(C)c(C)cc2NC1=O (configuration not stated)	/	4.61µM*	5.17µM*	/	/
Cc1c(C(=O)NCc2ccccc2C(F)(F)F)sc(=O)n1Cc1ccc(S(=O)(=O)N(C)C)cc1	-9.7%	?	20.6µM*	-24.3%	-20.2
CSc1cccc(NS(=O)(=O)c2ccc3c(c2)CCN3C(C)=O)c1	-23.0%	9.2µM*	3.66µM*	-26.0%	-12.4
CC(C)(C)Nc1nc2cc([N+](=O)[O-])ccc2o1	1.8%	-16.8%	-23.4%	15.0%	4.4
O=C(CCCSCCCC(=O)NN=Cc1ccccc1)NN=Cc1ccccc1	-8.0%	?	23.1µM*	-2.3%	-2.8
c1ccc2c(c1)OCCOCCOCCOCCOCCOc1ccccc1OCCOCCOCCO2	?	8.2µM*	14.6µM*	?	-73.2*
Cc1cc(Cl)c(S(=O)(=O)NC2CCCC2)cc1OCC(=O)NC1CCCCC1	-0.9%	25.9µM*	23.1µM*	20µM*	-22.6
COc1cc(OC)cc(C(=O)N2CCN(Cc3ccccc3Br)CC2)c1	6.8%	?	-26.9%	0.7%	-7.4
COc1cc2c(cc1[N+](=O)[O-])-c1ccc([N+](=O)[O-])cc1C2=NO	-13.8%	25.9µM*	14.6µM*	-16.7%	?
CN(C)c1ccc(S(=O)(=O)N(C)C)cc1NC(=O)Cc1cccc2ccccc12	-0.6%	?	?	-17.8%	-51.8*
Cc1nc(SCC(=O)c2cc3ccccc3oc2=O)c(C#N)c(-c2cccs2)c1C(=O)Nc1ccccc1	7.4%	20.6µM*	?	9.4%	-3.0
CC(C)(Cc1ccccc1)NC(=O)C(=O)c1cn(CC(=O)N2CCOCC2)c2ccccc12	-7.8%	-27.9%	-23.1%	-8.8%	12.5
CCCn1c(/C=C/c2ccccc2)nc2ccccc21	10µM*	?	23.1µM*	10µM*	-20.8
C=C(C)CSc1cc(C)c(C#N)c2nc3ccccc3n12	-7.7%	20.6µM*	9.2µM*	-5.4%	-20.6
Cc1ccccc1Cn1c(=O)n(CCCCC(=O)NCCc2ccccc2)c(=O)c2ccccc21	/	-21.3%	?	/	/
Cc1cccc(N2N=C(C(=O)Nc3ccc(Cl)c(S(=O)(=O)N4CCOCC4)c3)CCC2=O)c1	0.0%	?	?	-5.8%	-8.8
CS(=O)(=O)c1nc([N+](=O)[O-])nn1CCCc1ccccc1	?	6.51µM*	13µM*	?	-102.7*
COc1ccc2nc(NC(=S)N(C)C)sc2c1	-2.4%	4.61µM*	4.61µM*	-19.9%	94.7
CCOC(=O)C1=C(C)NC2=C(C(=O)C(C(=O)OCC)C(c3ccco3)C2)C1c1ccccc1C (configuration not stated)	/	20µM*	22.4µM*	/	/
COc1cccc(CN(C)C(=O)CNC(=O)c2sc3ccccc3c2Cl)c1OC	-3.7%	?	?	-16.8%	-50.9*
CCCS(=O)(=O)c1c(S(=O)(=O)CCC)c2cc(C(C)(C)C)ccn2c1C(=O)c1ccc(C)cc1	/	23.1µM*	14.6µM*	/	/
SMILES	HT1080-NT tox	DT40 TDP1 CPT	TDP1 cell noCPT	HT1080 IDH1KD tx	IL1B secr inh
COc1ccc(NC(=O)Nc2ccc(F)c(F)c2)c(OC)c1	-13.1%	8.4%	-23.9%	13.8%	/
COc1cc(C)c(NC(=O)COc2cccc3c2OC(C)(C)C3)cc1OC	-4.8%	16.4µM*	11.6µM*	-23.5%	36.6
CCOc1ccc(CNC(=O)CCc2cn(C)c3ccccc23)cc1	19.4%	-21.7%	?	18.3%	-11.7
O=C(Cn1nc(Cc2cccnc2)c2ccccc2c1=O)N1CCN(c2ccc(F)cc2)CC1	/	?	23.1µM*	/	/
O=C(CN1c2ccccc2Sc2ccccc21)N/N=C/c1ccc(Cl)cc1	-13.1%	?	?	-11.4%	-14.6
CN(C)CCOc1ccccc1Cc1ccccc1	-25.3%	?	?	-1.7%	-16.6
Nn1c(SCC(=O)Nc2ccc(OC(F)F)cc2)nnc1-c1ccco1	-1.6%	2.8%	-1.7%	1.5%	-8.3
Cc1ccc(C(O)c2ncc(-c3ccc(C(F)(F)F)cc3)[nH]2)cc1F (configuration not stated)	?	?	20.6µM*	?	-22.6
OCCCN1CCN(CCOc2ccccc2-c2ccccc2)CC1	-12.8%	1.0%	?	-7.2%	-16.9
C/C(Cc1ccccc1)=N\NC(=O)CNC(=O)Cc1ccc(Cl)cc1	10.0%	-2.9%	-21.7%	1.5%	-2.2
Cc1cccc(-c2cc(NC(=O)c3ccccc3C)n(-c3ccccc3)n2)c1	/	?	-25.6%	/	/
Cc1cccc(CCNC(=O)CCc2nnc(CCc3ccccc3)o2)n1	8.3%	-5.7%	5.3%	-0.4%	2.5
